This note sets out measurements from PubChem BioAssay AID1209 (Sanford-Burnham Center for Chemical Genomics, 2008).

Among all 190,000 compounds or so, about 810 (0.43%) were called active. The full list was thinned out, with actives kept by preference. A number with no mark means an inactive call. Cut-off read from the data, not from the text of the source: active = inhibition above about 50%; inactive = the rest.

What is called inhibition is the drop in the measured response relative to a control, in per cent.

For the experiment, the target named is Mannose-6-phosphate isomerase (Homo sapiens) (UniProt P34949). Kind of experiment: inhibitors of human PMI, primary screen, biochemical, fluorescence intensity, coupled assay (AID 1209).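 Note: plate controls were DMSO vehicle for no effect and wells lacking substrate for full effect.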 Particulars: purified PMI enzyme, at 20 µM, stronger effect = higher value.
Chain of Mannose-6-phosphate isomerase (Homo sapiens) (P34949 whole entry, looked up): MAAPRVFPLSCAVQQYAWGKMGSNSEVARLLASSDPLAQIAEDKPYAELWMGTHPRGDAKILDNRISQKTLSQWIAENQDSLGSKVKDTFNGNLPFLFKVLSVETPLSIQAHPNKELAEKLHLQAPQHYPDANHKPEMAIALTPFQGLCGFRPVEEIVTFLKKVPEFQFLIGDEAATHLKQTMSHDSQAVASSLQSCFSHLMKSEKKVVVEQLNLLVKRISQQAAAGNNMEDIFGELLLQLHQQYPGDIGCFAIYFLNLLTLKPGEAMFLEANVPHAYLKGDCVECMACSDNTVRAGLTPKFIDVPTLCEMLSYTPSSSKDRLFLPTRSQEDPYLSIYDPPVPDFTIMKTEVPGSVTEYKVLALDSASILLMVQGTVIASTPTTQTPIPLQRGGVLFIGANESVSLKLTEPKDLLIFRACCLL
Regarding `O=C(Nc1cc(S(=O)(=O)N2CCOCC2)ccc1O)c1ccc2c(c1)S(=O)(=O)c1ccccc1C2=O`, the inhibition is 46.3%. The figure for `Clc1ccc(-c2nn3c(-c4ccccn4)nnc3s2)c(Cl)c1` is -4.5%; for `O=C1CCCN1c1nccs1` it is -4.2%.

For `COc1ccccc1C1=Nn2c(COc3ccccc3)nnc2SC1`, the inhibition is 67.8% (active). Under `Cc1ccc2nc(-c3cccnc3SCC(=O)N3c4ccccc4CC3C)[nH]c2c1` (stereo not given) stands 9.6%; under `Nc1ccc(N2CCCCC2)cc1N1CCCCC1`, 61.7% (active); under `O=C(Nc1cc2c(oc1=O)CCCC2=O)c1cccc(Cl)c1`, -17.4%. Under `Oc1ccc(C=Nc2cccc3ncccc23)c(O)c1` stands 46.8%. Under `Cc1ccc(N=C2CSC(=O)N2)cc1` stands 8.6%; under `c1ccc(Cc2nnc3n2N=C(c2ccccc2)CS3)cc1`, 13.3%; under `O=c1nc(-c2ccccc2)c2ccccc2[nH]1`, 10.3%. `CC(=O)Nc1nonc1NC(C)=O`: the inhibition was 5.4%. The figure for `Oc1ccccc1/C=N/N1CCCCC1` is 10.8%; for `O=c1[nH]c2ccc(Cl)cc2c(-c2ccccc2)c1SC(=S)N1CCCCC1` it is 0.2%; for `O=C(CSc1nnnn1-c1ccccc1)N1CCc2ccccc2C1` it is 4%. Turning to `O=c1cc(O)c2sc(Nc3ccc(F)cc3)nc2[nH]1`, the inhibition is 69.8% (active).

As to `CCC1(C)Cc2[nH]c(=O)c(C#N)cc2CO1` (stereo not given), the inhibition was 2.9%. Under `NC(=S)N/N=C/c1cc([N+](=O)[O-])ccc1Cl` stands -2.2%.

Turning to `CCOc1ccc(OCC)c(NC(=O)CN2CCN(CC)CC2)c1`, the inhibition is 57.9% (active). The figure for `COc1ccccc1NS(=O)(=O)c1cc(NC(=O)CCC2CCCC2)ccc1N1CCOCC1` is 2.1%; for `CN1CCC(N(C)C(=S)Nc2ccc(SC(F)F)cc2)CC1` it is -2%; for `O=C(CSCC(=O)N1CCOCC1)Nc1ccccc1` it is -11.1%. With `COC(=O)c1c(NC(=O)c2ccco2)sc(C)c1C`, the inhibition is 5%. The figure for `CCOc1ccc(-c2[nH]nc3c2C(c2ccc(O)cc2)C(C#N)=C(N)O3)cc1` (stereo not given) is 27.8%; for `CCN(CC)c1ccc(/C=C2\NC(=O)NC2=O)cc1` it is 9.7%. Under `C/C(=N\NC(=O)c1ccc([N+](=O)[O-])cc1)c1c(O)cc(C)oc1=O` stands -40.7%; under `Cc1cc2cc(C=O)c(Cl)nc2cc1C`, 61.2% (active).

In the case of `O=C(/C=C/c1ccccc1)Oc1ccccc1C(=S)N1CCOCC1`, the inhibition is 15.6%. The figure for `Cc1ccc2oc(-c3ccccc3C(=O)O)cc(=O)c2c1` is -3.3%. In the case of `Cc1cc([N+](=O)[O-])nn1CC(=O)Nc1sc2c(c1C(N)=O)CCCC2`, the inhibition is 10.8%. Regarding `Cc1cc2c(cc1C)CSC(c1c(O)ccc3ccccc13)SC2`, the inhibition was 21.9%. The figure for `CCOC(=O)c1c(C)nc2ccc(C)cn12` is -2.7%; for `CCOC(=O)/C(C(=O)Nc1ccccc1Cl)=C1/NC(C)(C)Cc2ccccc21` it is 18.6%. The figure for `C=CCn1c(SCC(=O)Nc2nc(C)cs2)nnc1C(NC(=O)c1ccccc1)C(C)C` (stereo not given) is 5.4%; for `S=C(Nc1ccc2cn[nH]c2c1)Nc1ccc(Cl)cc1Cl` it is 55.6% (active). The figure for `C=CCn1c(SCC(=O)N2N=C(c3ccco3)CC2c2ccco2)nnc1-c1ccncc1` (stereo not given) is 57.4% (active); for `Cc1ccc(-c2cn3c(n2)SCC3)cc1` it is -3.8%; for `CS(=O)(=O)N(CC(=O)Nc1ccc(S(=O)(=O)N2CCCC2)cc1)c1ccccc1F` it is 2.4%.

For `CCOC(=O)c1cnc2c(-c3ccccc3)c(C)nn2c1N`, the inhibition was 9.6%. Consider `Cn1c(COc2ccc([N+](=O)[O-])cc2)nnc1SCC(N)=O`, for which the inhibition was -9.7%.

As to `COC(=O)c1ccc(NC(=O)CSc2n[nH]c(-c3ccncc3)n2)cc1`, the inhibition was 11.1%.

As for `C/C(O)=c1/ccc2cccc3nc(C)nc1c23`, the inhibition is 42.6%. Under `Cc1cc(N/N=C/c2ccc(Cl)cc2)nc(NCc2ccccc2)n1` stands 21.7%; under `C=CCOC(=O)C1=C[C@H](c2ccc(Br)cc2)[C@@H](CCCO)[C@H](OCC)O1`, 17.5%. `O=C(CCc1cnccn1)NC1CCCc2c1cnn2-c1ccc(F)cc1F` (stereo not given): the inhibition was 6.3%. Under `O=C(O)c1cccc(N2C(=O)/C(=C/c3ccc(SCc4ccc(Cl)cc4)o3)SC2=S)c1` stands 73.3% (active).

In the case of `Cc1ccc(-n2c(O)c(C=NC3CCS(=O)(=O)C3)c3ccccc3c2=O)cc1` (stereo not given), the inhibition was 5.7%. The figure for `Cc1ccc(NC(=O)NC2C(NC(=O)Nc3ccc(C)cc3)N(C)C(=O)N2C)cc1` (stereo not given) is 9.5%; for `NNC(=O)COc1ccc(F)cc1` it is 15.9%. The figure for `COc1cc(CNc2ccc(N3CCOCC3)cc2)cc(Br)c1OC` is -0.4%; for `CSC1=N/C(=C\c2ccc(C)s2)C(=O)S1` it is 7%; for `Clc1cccc(Cl)c1NC1=NCCN1` it is -30.9%. The figure for `N#Cc1c2ccc(OCC(N)=O)cc2n2ccccc12` is 65.3% (active); for `Cc1nn(CC(=O)NNC(=S)Nc2ccccc2)c(C)c1[N+](=O)[O-]` it is 0%.

In the case of `O=C(CCN1C(=O)C2CC=C(Cl)CC2C1=O)NC1CCCCC1` (stereo not given), the inhibition was -7.8%. The figure for `O=C(CSc1n[nH]c(=O)[nH]c1=O)Nc1ccc(C(=O)O)cc1` is -8.4%; for `CCN(CC)S(=O)(=O)c1cccc(C(=O)N/N=C/c2cc(OC)c(O)c(OC)c2)c1` it is 19.2%. Under `Cc1ccc(S(=O)(=O)N2CCN(C(=O)/C=C/c3ccco3)CC2)cc1` stands 26%; under `CC(C)c1ccc(C(=O)CSc2ncn[nH]2)cc1`, 83% (active); under `CCn1c2ccccc2c2nc3cc(C(=O)O)ccc3nc21`, 6.3%. Under `Cc1cc(C)nc(-n2nc(C)cc2NC(=O)c2cccc(S(=O)(=O)N3CCCCC3)c2)n1` stands 15.9%.

Consider `COc1ccc(OCC(=O)Nc2ncc3c(n2)CC(C)(C)CC3=O)cc1`, for which the inhibition is 7.1%.

In the case of `COc1ccc(CNc2nc(-c3cccnc3)nn2C(=O)C(C)C)cc1`, the inhibition was 1.5%. Under `COC(=O)c1sc(NC(=O)c2cc(-c3ccccc3)nc3ccccc23)c(C#N)c1C` stands 5.2%; under `O=c1c(-c2ccc(O)cc2)coc2cc(OC3OC(CO)C(O)C(O)C3O)cc(O)c12` (stereo not given), -6.4%. Under `CN(C)CCCN(C(=O)c1cc2ccccc2oc1=O)c1nc2c(F)cccc2s1` stands 7.5%; under `Cc1ncc2c(c1OC(=O)c1ccc([N+](=O)[O-])cc1)COC(C)(C)OC2`, -1.9%.

Turning to `CC1=C(C(=O)Nc2ccccc2)C(c2cccc([N+](=O)[O-])c2)Nc2nc3ccccc3n21` (stereo not given), the inhibition was 6.9%.

As to `COc1cc(C(c2sc3nc(C)nn3c2O)N2CCc3ccccc3C2)cc(OC)c1OC` (stereo not given), the inhibition was 11.5%. The figure for `CCCN(C(=O)c1cn(CC)c2nc(C)ccc2c1=O)c1c(N)n(Cc2ccccc2)c(=O)[nH]c1=O` is 11.3%; for `CN(Cc1cccnc1)C(=O)CNC(=O)c1ccc(Cl)cc1Cl` it is -2.4%; for `CCOC(=O)c1c(N)sn(-c2ccccc2C)c1=S` it is 61.3% (active). As to `COc1ccc(N2C(=O)/C(=C/c3cccs3)NC2=S)cc1`, the inhibition is 65.2% (active). The figure for `O=C(/C=C/c1ccccc1)NCCN1CCOCC1` is 2.1%.

`CCOC(=O)c1c(N)sn(-c2ccccc2)c1=S`: the inhibition is 14.9%. Under `O=C(COC(=O)c1ccccc1NC(=O)C1CC1)c1ccc2c(c1)OCCO2` stands 20.7%. For `CC(C)c1ccc(/C=N/Nc2cc(N3CCOCC3)nc(N3CCOCC3)n2)cc1`, the inhibition was 77% (active). The figure for `COc1ccccc1NC(=S)N1CCC(C(=O)c2ccc(F)cc2)CC1` is 1.3%. Under `CCOc1ccc2nc(N(CCN(CC)CC)C(=O)c3cccc([N+](=O)[O-])c3)sc2c1` stands 33.9%. The figure for `Cc1ccc(NCC(=O)N/N=C/c2c[nH]c3ccccc23)cc1` is 0%. Take `COc1ccc(-n2ccnc2SCC(=O)NC2CCCC2)c(OC)c1`: the inhibition is -3.3%.

With `COC(=O)c1ccc(Sc2ccc(C)cc2)c(N)c1`, the inhibition is 55% (active). As to `Oc1ccc(-c2cn3c(n2)SCC3)cc1O`, the inhibition was 59.5% (active). The figure for `Cc1cccc(C)c1-n1cccc1/C=C1\SC(=S)N(c2cccc(C(=O)O)c2)C1=O` is 1.3%; for `Cc1cc(N2CCOCC2)nc2ccc(NC(=O)C3CCC(C)CC3)cc12` (stereo not given) it is -6%.

Regarding `CC1=C(C)/C(=N\OC(=O)/C=C/c2ccccc2)C=CC1=O`, the inhibition was 7.2%. The figure for `COc1cc(C2CC(=O)N3CN(Cc4ccccc4)CSC3=C2C#N)ccc1OCc1ccccc1` (stereo not given) is 45.4%. The figure for `CC1(C)Cc2ccccc2C2=NNC(=O)C2=N1` is 84% (active); for `CN(C(=O)c1ccccn1)C1(C(=O)NC2CCCCC2)CCCCC1` it is -7.7%; for `COc1ccc(C(=O)CCN2CCN(c3ccccc3F)CC2)cc1` it is 16.8%. Under `NC(=S)N/N=C/c1ccccc1[N+](=O)[O-]` stands 24.6%; under `Cc1cc(Cl)ccc1N=c1ssnc1Cl`, 52.8% (active). Turning to `O=C1Nc2ccccc2C12OCCO2`, the inhibition is -6.7%. For the compound `CCOC(=O)c1sc(NC(=O)c2cc(-c3ccc(C)cc3)nc3ccccc23)c(C#N)c1C`, the inhibition is 67.7% (active). Turning to `O=C(CC(SCCO)c1ccc2c(c1)OCO2)c1ccco1` (stereo not given), the inhibition was 10.7%. Under `O=C(N/N=C/C(c1ccccc1)c1ccccc1)c1ccccc1F` stands -8.5%; under `CCc1nc(N=Nc2c(O)[nH]c3ccccc23)c2c3c(sc2n1)CCC3`, -5.7%; under `CC1=NC(C)(C)Cc2ccccc21`, 7.7%. Under `Cc1ccc(C2CC(C(F)(F)F)n3ncc(C(=O)NCc4ccco4)c3N2)cc1` (stereo not given) stands 108% (active); under `CCOC(=O)N1CCC(Nc2c(N3CCN(c4cccc(C(F)(F)F)c4)CC3)c(=O)c2=O)CC1`, -9.4%.
